# Substitutions are numbered along the chain they refer to.
# Tests used:
# Assay in all cases: PBM; 200 nM protein, PBS
# Settings in all cases: dsDNA, one strand shown
# SIX6 [1] = target: T1, SIX6 (Homo sapiens, UniProt O95475 114-200, L167I)
# T1 sequence: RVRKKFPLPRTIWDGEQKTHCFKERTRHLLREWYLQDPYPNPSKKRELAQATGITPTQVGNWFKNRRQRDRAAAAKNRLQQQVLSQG
# SIX6 [2] = target: T2, SIX6 (Homo sapiens, UniProt O95475 114-200, T165P)
# T2 sequence: T1 sequence with T52P, I54L
# SIX6 [3] = target: T3, SIX6 (Homo sapiens, UniProt O95475 114-200, L167M)
# T3 sequence: T1 sequence with I54M
# SIX6 [4] = target: T4, SIX6 (Homo sapiens, UniProt O95475 114-200, T165G)
# T4 sequence: T1 sequence with T52G, I54L
# SIX6 [5] = target: T5, SIX6 (Homo sapiens, UniProt O95475 114-200, T139Q)
# T5 sequence: T1 sequence with T26Q, I54L
# SIX6 [6] = target: T6, SIX6 (Homo sapiens, UniProt O95475 114-200, L167V)
# T6 sequence: T1 sequence with I54V
# SIX6 [7] = target: T7, SIX6 (Homo sapiens, UniProt O95475 114-200, T165I)
# T7 sequence: T1 sequence with T52I, I54L
sequence,measurement,setting,value
CCCGGCGG,binding signal,SIX6 [1],"9.11 upbm affinity estimate (log intensity, higher = more binding, comparable within an allelic series)"
same,binding signal,SIX6 [2],"8.96 upbm affinity estimate (log intensity, higher = more binding, comparable within an allelic series)"
same,binding signal,SIX6 [3],"9 upbm affinity estimate (log intensity, higher = more binding, comparable within an allelic series)"
same,binding signal,SIX6 [4],"9.14 upbm affinity estimate (log intensity, higher = more binding, comparable within an allelic series)"
same,binding signal,SIX6 [5],"9.18 upbm affinity estimate (log intensity, higher = more binding, comparable within an allelic series)"
same,binding signal,SIX6 [6],"9.07 upbm affinity estimate (log intensity, higher = more binding, comparable within an allelic series)"
same,binding signal,SIX6 [7],"9.08 upbm affinity estimate (log intensity, higher = more binding, comparable within an allelic series)"

# From PMC11006913
